According to the supplement of paper PMC6555819:

test system: VDR:RXRa (NR concentration 270 nM, RXRa partner concentration 90 nM); experiment: PBM binding z-score (relative to random genomic background probes); higher = stronger binding; sequences stand for … in GC…GCGATTGACAGCGTAGAATGAAGG
Method: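 Protein-binding microarray (Agilent 4x180K custom design, double-stranded 60-nt probes: 5' GC cap, 34-nt variable region, 24-nt constant primer region; full probe sequence given). Purified or IVT nuclear receptor:RXRα heterodimers (3:1 NR:RXRα, mostly 270:90 nM) or homodimers were incubated for 1 h in PBS with 2% milk and no ligand, then detected with Alexa488 antibodies. Fluorescence from o1-orientation probes (~5 replicates averaged) was converted to z-scores against 500 random hg19 background probes. Variable regions are seed direct-repeat (DR0–DR5) sites, all their single-nucleotide variants and half-site ablations.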

Sequence | PBM binding z-score
GATACAGGGTCAGCTAGAGGCCCGAGTATGGAAA | 2.11
CCGAGTGGGTTATGGGGCATTCAGGCAACGGTGA | -0.199
CGTCCCAGGTCATAGGAGGTCAGTGAAGACAGAT | 6.01
GATACAGGGTCAACGCCAGAGTACGCGTATTGAT | 4.77
GCGACTGGGGCAAAGCCGGTTACCATAAGGTTGG | -0.76
CGAACGAGGGCATGAGTGGATAGCAAATGCCGAT | 0.295
AGAATGAGGTTACAAAAGATCAGGGAAACGCTTG | 1.24
TCATATAGGTAATACAGGTAAAAGTCGGCATCTA | 1.24
CCTGCTAGGTCAACGGTCAGCTAAAGCAGCTCGC | 1.58
TAGCCTAGGTCATGGGCCAGTAGACCACGCGAAC | 1.85
TATTGTAGATCAACAGGAGGTTAAGAAAGATCGA | 0.587
GCTTGTAGATCAAGGGTAAGAAAGACTAAGCTAA | -0.559
TAGCCTAGGTCATGCGGGCCAGTATCGTGTCGGC | 2.81
ATCGAAAGGTAGAGGTGAGTATAGAGAAAGGGAA | 0.0851
CCTACTGGGCCAAAAAGGTCATTGAGGCCGATAA | 6.03
TAGCCTAGGTCATGGGCCAGTATCCCACGCGAAC | 1.76
TATACAGGGTCAAAGTCCAGAGTACGAATGTCGA | 5.09
TGACCAAGGTGAGCTGAGGTCGTTGATCCAACTC | 3.9
ATCTCTAGGTAACAAGTTCAGTGATAGAGAGGAC | 1.91
TCTAGTTGGTCACGGAGGTCACACCCGACGGGTA | 5.67

Sequence | PBM binding z-score
TAGCCTAGGTCAGATGGGGCCAGTATACGCTATA | 2.69
TCTATTAGTTGATTAGGGCAGCCGAAACAGCGGA | 0.607
ATTTACGGGTCAACGAGGTTATAGCACGCGTATA | 8.05
GCGAATGGGGCAAAGCAGGTTACCATAAGGTTGG | 0.361
AAAATGAGGTTATTAAGATCAGGGAATTGCGGTC | 2.47
ATCTCTAGGTAAGAATCAGTTCAGTGAAGAACGC | 0.845
ACTAGCAGGTCAAGTTTGGGTCACTCAAACAAAG | 4.68
ATATGTAGGTTAAGGCTCATTCAGGTTGGTTCGC | 0.395
ATCTCTAGGTAACCAAGTTCAGTCAATGCCGAAC | 4.36
CAAACTAGGTCAAGATGTCAAAGTCCGCTTCCCG | 2.2
TCAGACAGGTGAAGGTAACGCAGGTACGCAGTCG | 0.637
CCAGACAGGTGAGAAGGTAAATCAGCCTCGATTA | -0.13
GGAACGAGGGCAAGTTGATTGCAGAGTTTGATGG | 0.675
TTACCAAGGTGAGCAGAGGTCGTTGATCCAACTC | 3.68
CCTACTGGGCCACGGAAGGTCATTGATTCAGTGA | 2.83
ACTATTAGTTGAGTTAGGGCAACCGATACGACGC | 0.0394
GCTGCTAGGTCCACTGATGGTCAGCTAAAGCTCG | -0.609
ATCTATAGGTAAGACTCAGTTCAGTGAAGAACGC | 0.866
AGAACGAGGGCACGCTGAGTTCATAGCAGAGTAG | 6.39
TCTTGTAGATCAATAGAGCTTAAGAAAGTGCGCT | -0.108
